For 38 compounds, outcome and AC50 results are on record in PubChem BioAssay (EPA / NIEHS).

Records with an inconclusive call do not appear. The source made the active and inactive calls. Rule for the calls: active = hit-call score of the fitted dose curve at least 0.9, where 1 is the maximum; inconclusive = response in the unintended direction; inactive = score below 0.9.

The experiment is described as follows: ACEA_ER_AUC_viability: ACEA Biosciences xCELLigence Real-Time Cell Analysis on Estrogen Receptor Agonism for Viability (AID 2283782).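 Note: hit means loss of impedance signal meaning reduced cell growth or viability.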 The gist of the method:
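Read-out: real-time electrical impedance (RT-CES) area under curve, loss of signal taken as reduced viability, normalized to DMSO baseline. T-47D cells, charcoal-stripped serum medium, compounds up to 100 uM final, continuous exposure, 80 h.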
Regarding `CC(=O)CC(C)(C)C1CCCCC1`, the result was inactive.

Usually AC50 stands for the midpoint of the concentration-response curve, whichever way the signal moves. `CN(C)CCC=C1c2ccccc2CCc2ccccc21`: the AC50 is 26.2 µM (active).

Turning to `CC(C)CCCC(C)(C)O`, the call was inactive.

As to `c1ccc2c(c1)-c1ccc3ccc4cccc5cc-2c1c3c45`, the result was inactive.

For `c1ccc(Sc2ccccc2)cc1`, the AC50 is 83.4 µM (active).

Turning to `OCCN1CCOCC1`, the result was inactive.

With `CC(=O)c1ccc(C)cc1`, the compound was called inactive.

Regarding `NC(=O)NC(N)=O`, the result was inactive.

Regarding `CC/C=C\CCOC(=O)C(C)C`, the compound was classed as inactive.

As for `N#CCCNCCC#N`, the call was inactive.

On to `CCCOC(=O)CC`, for which the compound was classed as inactive.

Turning to `CC(C)=CCCC(C)=CC(=O)O`, the outcome was inactive.

As to `CC/C=C\CCCCO`, the AC50 was 50 µM (active).

In the case of `Nc1ccn([C@H]2CC[C@@H](CO)O2)c(=O)n1`, the compound was called inactive.

For the compound `CCCCCCCCCC(=O)OCC`, the compound was classed as inactive.

For the compound `CCCCOCC(C)OCC(C)O` (stereo not drawn), the outcome was inactive.

Turning to `NC(=O)c1c(Cl)cccc1Cl`, the result was inactive.

`CC1=CC[C@@H](C(C)(C)O)CC1`: the compound was called inactive.

On to `Cc1ccccc1S`, for which the outcome was inactive.

For the compound `CCC(CC)CO`, the outcome was inactive.

For the compound `CC(C)Cc1ccc(C(C)C(=O)O)cc1` (stereo not drawn), the call was inactive.

For `CCCCC1CCCCC(=O)O1` (stereo not drawn), the compound was called inactive.

For the compound `NCCCOCCOCCOCCCN`, the AC50 was 86.7 µM (active).

As for `CCCCC(CC)COC(=O)COc1ccc(Cl)cc1C` (stereo not drawn), the outcome was inactive.

As to `OC[C@@H](O)[C@H](O)[C@@H](O)[C@@H](O)CO`, the outcome was inactive.

As to `O=S(=O)(O)CCCN1CCOCC1`, the AC50 is 36.6 µM (active).

Consider `O=C(C=Cc1ccccc1)OCCCc1ccccc1`, for which the AC50 was 60 µM (active).

As for `CCCCCCC(O)CCOC(C)=O` (stereo not drawn), the compound was called inactive.

For the compound `O=C1CCC(=O)N1`, the AC50 is 50 µM (active).

Turning to `NS(=O)(=O)c1cc(C(=O)O)c(NCc2ccco2)cc1Cl`, the outcome was inactive.

On to `CC(C)C(=O)OCC=Cc1ccccc1`, for which the outcome was inactive.

On to `CC/C=C/CCCCCCCCCCOC(C)=O`, for which the compound was classed as inactive.

Take `C[Si]1(C)N[Si](C)(C)N[Si](C)(C)N1`: the result was inactive.

As for `CC(C)N1C(=O)c2ccccc2C1=O`, the result was inactive.

Take `CCCCCC#CC(=O)OC`: the AC50 is 50 µM (active).

`CC(=O)c1cccnc1`: the outcome was inactive.

On to `CN(C)CCCNCCCN(C)C`, for which the half-maximal activity concentration (AC50) is 50 µM (active).

As for `CC/C=C\CCCCCCCCCCOC(C)=O`, the outcome was inactive.
